Screening results: PubChem, several laboratories
Sa ugtP lethal – compounds lethal to S. aureus RN4220 ugtP deletion mutant; AID 1259309; growth inhibition, % (test concentration not listed); actives 0.54% (n = 330,000); OD600 growth, 16 h; in the data active = growth inhibition above about 68%;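 also: plate controls were untreated wells for no effect and antibiotic for full effect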
Sa RN4220 lethal – S. aureus RN4220 growth inhibition | inhibition, % (test concentration not listed) | AID 1259311 | actives 0.33% (n = 330,000) | OD600, 16 h; in the data active = inhibition above about 85%;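 also: plate controls were untreated cells for no effect and reference antibiotic for full effect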
Mtb betalactam – beta-lactam sensitization of Mtb H37Rv; M. tuberculosis H37Rv growth with meropenem, percent inhibition; inhibition, % at 25 µM; actives 0.27% (n = 330,000); call rule not given here;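 also: growth measured after seven days incubation then overnight dye step; 0% = bacteria only wells and 100% = bacteria with antibiotic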
Mtb hypoxia inh – reduces hypoxia-regulated biosensor signal in M. tuberculosis | M. tuberculosis hypoxia-regulated fluorescent reporter, fluorescence | actives 0.1% (n = 300,000) | fluorescence inhibition, % (concentration not given with the values) | AID 1159583; in the data active = fluorescence inhibition mostly above about 23%, no sharp cut-off; inactive = mostly below about 17%
PriA SSB inh – K. pneumoniae PriA-SSBct interaction inhibition; AlphaScreen SSBct-PriA binding, biotinylated peptide; inhibition, % at 33 µM; actives 0.6% (n = 430,000); in the data active = inhibition mostly above about 37%, no sharp cut-off; inactive = mostly below about 20%;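 also: plate controls were negative control peptide for no effect and reference peptide for full effect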
The depositor's hits bear a star; nt = not tested or not shown; + = active, no number; ! = not active in a repeat. The list is not random: actives were taken first. Their share in the collection is about 1%.

SMILES	Sa ugtP lethal	Sa RN4220 lethal	Mtb betalactam	Mtb hypoxia inh	PriA SSB inh
Cc1cc(C(F)(F)F)nc(CCNC(=O)Nc2ccc3c(c2)OCO3)n1	nt	nt	nt	nt	44*
O=C(NCc1cccc(Cl)c1)c1cccc(S(=O)(=O)N2CCCC2)c1	-9	-4	-8	-4	-10
N#CC(=NNc1ccc(OC(F)(F)F)cc1)C(N)=S	87*	82	nt	nt	22
COc1cc(C=NNC(=O)C(=O)C=C2NC(C)(C)Cc3ccccc32)ccc1O	nt	nt	nt	nt	26
CC(/C=C1\SC(=S)N(CCC(=O)Nc2cccc(C(=O)O)c2)C1=O)=C\c1ccccc1	86*	78	0	1	13
COc1ccc(Br)cc1C=NNc1ccc(S(=O)(=O)Nc2ccccc2C(=O)O)cc1[N+](=O)[O-]	99*	100*	nt	11	7
O=C(Cc1cccs1)NC1CCC(Oc2ccccn2)CC1 (stereo not given)	nt	nt	nt	nt	2
Nc1ccc(N=Nc2ccccc2O)c(N)c1	-3	-3	nt	14	68*
NS(=O)(=O)c1ccc(NC(=S)NC(=O)/C=C/c2cccs2)cc1	+	83	4	0	-6
COc1ccc(-c2nnc(NC(=O)c3ccc([N+](=O)[O-])o3)o2)c(OC)c1	96*	2	97	nt	0
CCc1cccc(C)c1NC(=S)NCCc1c(C)[nH]c2ccc(C)cc12	3	2	-1	1	40*
Cc1cc(C)c(Cn2cnc(-c3ccc([N+](=O)[O-])cc3)c2)c(C)c1	-35	-6	4	-6	50*
CN(C)CCOc1nc(-c2ccccc2)nc2c1oc1ccccc12	0	2	100	41*	-8
CC(=O)Nc1ccc(S(=O)(=O)NCc2ccc3[nH]c(C)cc3c2)cc1	-8	-8	0	1	38
CN(C)c1ccc(/C=C/C(=O)c2c(O)c3ccccc3oc2=O)cc1	-7	6	2	2	-7
CC1(C)SC2C(NC(=O)C(N)c3ccc(O)cc3)C(=O)N2C1C(=O)O (stereo not given)	61	24	nt	4	nt
Cc1ccnc(NC(=O)Cn2cc(S(=O)(=O)Cc3ccccc3F)c3ccccc32)c1	nt	nt	nt	nt	-2
CCn1cc(CN2CCC(C(=O)Nc3cccc(-c4cccc(F)c4)c3)CC2)cn1	-9	-4	1	7	39*
O=C(c1ccc(CS(=O)Cc2ccc(Cl)cc2)o1)N1CCN(c2ccc(F)cc2)CC1 (stereo not given)	90*	-4	4	7	8
O=C1c2ccccc2C(=O)C1(O)O	nt	nt	21	nt	nt
CCOc1ccc(-c2ccc(/C=C3/C(=N)N4C=CSC4=NC3=O)o2)c([N+](=O)[O-])c1	40	8	-11	1	9
Cc1ccc(S(=O)(=O)Nc2ccccc2C(=O)Nc2nc(-c3ccc(F)cc3)cs2)cc1	89*	89*	-7	-4	-8
Cc1[nH]n2c(=O)cc(C(C)C)nc2c1-c1ccccc1	-5	-3	98	2	-6
O=C(c1ccccc1)c1nn(-c2ccc(Cl)cc2)c(=O)cc1C(F)(F)F	81	94*	100	nt	6
Cc1nc(Nc2ccc(Cl)c(Cl)c2)sc1C(=O)Nc1ccccc1	99*	93*	94	8	-13
SMILES	Sa ugtP lethal	Sa RN4220 lethal	Mtb betalactam	Mtb hypoxia inh	PriA SSB inh
O=C(Nc1nnc(-c2ccc(Br)cc2)o1)c1ccc(S(=O)(=O)N2CCCCCC2)cc1	nt	nt	nt	nt	5
Cc1cc(N(CCO)CCO)ccc1N=Nc1cc(F)ccc1F	13	-6	44	16	75*
Cc1ccc(-c2cnc(SCC(=O)N3CCCCC3)n2C)cc1	nt	nt	nt	nt	2
CC1(C)SC2C(NC(=O)COc3ccccc3)C(=O)N2C1C(=O)OCc1ccccc1 (stereo not given)	100*	100*	nt	-4	nt
CN1C(=O)Cc2cc(NC(=O)c3ccc(-c4ccsc4)cc3)ccc21	nt	nt	nt	nt	58*
CCCCCn1c(NS(=O)(=O)c2ccc(F)cc2)c(S(=O)(=O)c2ccc(C)cc2)c2nc3ccccc3nc21	nt	nt	nt	nt	47
CC(=O)N1CN([C@H]2CCS(=O)(=O)C2)Cc2c1sc1c2CCCC1	nt	nt	nt	nt	-7
O=C1c2ccccc2-c2nccnc21	-1	4	-10	0	-2
CC(=O)Nc1ccc(S(=O)(=O)NCCn2ccnc2-c2ccccn2)c(C)c1	nt	nt	nt	nt	9
CC(=O)N1CCc2c(sc(NC(=O)c3ccc([N+](=O)[O-])s3)c2C#N)C1	nt	nt	nt	nt	23
COc1ccc(C=CC(=O)c2ccc([N+](=O)[O-])o2)cc1OC	100*	48	nt	nt	nt
C#CC[N+](C)(C)CCCCCCCCCC	93*	1	1	2	-27
Nc1[nH]n(-c2ccccc2)c(=O)c1N=Nc1ccccc1	-8	6	-4	-13	75*
COc1ccc(OC)c(-c2cc(C(=O)NCCc3nc(-c4ccco4)cn3C)n(C)n2)c1	nt	nt	nt	nt	35*
Nc1nc(-c2ccccc2)c(N=Nc2cccc3ccccc23)s1	97*	99*	40	10	82
Cc1ccc(NCC(=O)N2CCN(S(=O)(=O)c3ccccc3)CC2)cc1F	8	3	nt	-8	-9
O=C(CSc1ccc2nnc(-c3ccccn3)n2n1)NCc1ccco1	3	5	4	0	82*
OC(CNCCC1C=Nc2ccccc21)Cn1c2ccc(Cl)cc2c2cc(Cl)ccc21 (stereo not given)	101*	100*	100	-3	65*
COc1cc2nc(N(CCN(C)C)C(=O)c3ccc4ccccc4c3)sc2cc1OC	-6	2	-2	5	39*!
C/C=C/C(=O)Nc1cccc(C2=NOC3(C2)C[C@@H](C(N)=O)N(C(=O)c2cc([N+](=O)[O-])cc([N+](=O)[O-])c2)C3)c1 (stereo not given in full)	nt	nt	97	nt	-3
Clc1ccc(CN2CCCCCC2)cc1	9	-1	0	6	-20
O=C(Nc1cccnc1)c1csc(Nc2cccc(Cl)c2)n1	nt	nt	nt	nt	-7
Cc1ccc(-c2csc3nc(SCC(=O)Nc4ccccc4F)n(-c4ccccc4)c(=O)c23)o1	nt	nt	nt	nt	2
Cc1ccc(-c2cc(-c3ccc(C)cc3O)[nH]n2)cc1	55	-11	58	9	-35
Cc1cc(C(=O)NN=Cc2ccc([N+](=O)[O-])s2)n[nH]1	98*	100*	nt	nt	nt
SMILES	Sa ugtP lethal	Sa RN4220 lethal	Mtb betalactam	Mtb hypoxia inh	PriA SSB inh
Cc1ccc(C)c(NC(=O)CN2CCC(C(N)=O)CC2)c1	nt	nt	nt	nt	-16
CC(NC(=O)CNC(=O)c1cccc(Cl)c1)c1ccccc1 (stereo not given)	8	-2	13	14	66*
O=[N+]([O-])c1ccc(C(Nc2cccc(C(F)(F)F)c2)c2ccc3cccnc3c2O)cc1 (stereo not given)	nt	nt	nt	nt	3
CC(C)(C)c1ccc(C(=O)NC(=S)Nc2ccc(N3CCOCC3)cc2)cc1	-8	-8	33	nt	-3
O=C(C[C@@H]1C/C=C/C[C@H](NC(=O)OCC2c3ccccc3-c3ccccc32)C(=O)OC[C@@H]2CCCN2C1=O)NCCO	nt	nt	nt	nt	1
COc1ccc(NC(=O)CC2CCCCN2S(=O)(=O)c2ccc(F)cc2)cc1Cl (stereo not given)	nt	nt	nt	nt	8
O=C(NCCOc1ccc(-c2ccccn2)nn1)c1ccccc1C(F)(F)F	nt	nt	nt	nt	95*
O=C(CSc1ncc(-c2ccccc2)n1-c1ccccc1)NCc1ccco1	30	8	14	11	52*
O=C(O)CCc1csc(NC(=O)Nc2ccccc2)n1	nt	nt	nt	nt	-15
O=C(NCc1nc2ccccc2[nH]1)c1ccc(-n2cncn2)nn1	nt	nt	nt	nt	-15
O=C(COC(=O)c1ccc([N+](=O)[O-])o1)Nc1ccc(F)cc1	6	11	64	35*	4
Cc1cn2c(CCC(=O)NCc3cccnc3)csc2n1	nt	nt	nt	nt	-2
Cn1nnnc1SCc1ccc(O)c2ncccc12	nt	nt	nt	nt	124*
